A selection: hits, their analogues and other compounds. The true share with any hit is near 2.4%.
ASK1 primary = ASK1 kinase inhibitors, primary screen, biochemical, AlphaScreen; Mitogen-activated protein kinase kinase kinase 5 (Homo sapiens), Q99683; AlphaScreen MKK6 phosphorylation by ASK1, luminescence; inhibition, % at 7.44 µM; 22,000 compounds, 0.99% hits; in the data active means inhibition above about 35%
ULK1 primary = ULK1 kinase inhibitors, primary screen, biochemical, AlphaScreen; Serine/threonine-protein kinase ULK1 (Homo sapiens), O75385; AlphaScreen Atg13 phosphorylation by ULK1, luminescence; inhibition, % at 5.96 µM; 30,000 compounds, 1.9% hits; AID 1259251, 2017; in the data active means inhibition above about 43%
Target sequence (O75385 whole entry, looked up): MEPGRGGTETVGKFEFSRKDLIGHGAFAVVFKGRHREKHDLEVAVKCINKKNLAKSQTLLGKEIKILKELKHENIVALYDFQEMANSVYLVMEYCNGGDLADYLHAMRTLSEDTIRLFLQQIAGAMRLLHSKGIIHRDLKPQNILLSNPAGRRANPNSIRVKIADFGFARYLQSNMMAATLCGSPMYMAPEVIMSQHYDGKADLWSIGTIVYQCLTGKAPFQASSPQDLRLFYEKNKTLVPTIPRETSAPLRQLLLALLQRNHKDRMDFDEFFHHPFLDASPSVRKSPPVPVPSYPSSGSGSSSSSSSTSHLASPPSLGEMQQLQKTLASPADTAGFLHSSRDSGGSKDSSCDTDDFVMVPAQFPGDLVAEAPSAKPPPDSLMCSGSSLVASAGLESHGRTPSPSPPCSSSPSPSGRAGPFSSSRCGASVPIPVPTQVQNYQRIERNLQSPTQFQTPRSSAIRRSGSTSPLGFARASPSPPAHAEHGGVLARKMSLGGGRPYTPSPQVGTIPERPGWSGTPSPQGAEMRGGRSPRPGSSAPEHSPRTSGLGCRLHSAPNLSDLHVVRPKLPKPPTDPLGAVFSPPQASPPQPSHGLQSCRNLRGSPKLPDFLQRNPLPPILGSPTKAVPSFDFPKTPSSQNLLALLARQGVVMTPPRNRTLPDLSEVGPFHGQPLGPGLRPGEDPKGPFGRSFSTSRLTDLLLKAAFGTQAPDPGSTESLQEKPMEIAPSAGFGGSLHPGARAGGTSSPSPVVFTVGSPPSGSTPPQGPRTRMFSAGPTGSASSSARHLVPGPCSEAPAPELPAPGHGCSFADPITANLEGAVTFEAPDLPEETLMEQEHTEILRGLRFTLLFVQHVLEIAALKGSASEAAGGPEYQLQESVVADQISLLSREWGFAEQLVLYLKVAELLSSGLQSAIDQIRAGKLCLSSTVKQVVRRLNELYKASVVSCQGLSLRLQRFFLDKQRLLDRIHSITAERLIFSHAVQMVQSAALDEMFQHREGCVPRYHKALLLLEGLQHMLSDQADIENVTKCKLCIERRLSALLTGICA
Each line names hits and unclear results; the compound was inactive in the other large screens; ! = not active in a repeat.

CN1CCN(C(=O)c2ccc(-c3cc(NCc4cccc(C(F)(F)F)c4)nc(N)n3)cc2)CC1	none
CC(C)n1c(Nc2cccc(N(C)C)c2)nc2c(Nc3ccc(N4CCOCC4)cc3)ncnc21	ASK1 primary 37
N[C@@H](Cc1cc(I)c(Oc2cc(I)c(O)c(I)c2)c(I)c1)C(=O)O	ULK1 primary 79 (no result: ASK1 primary)
O=C(CCl)Nc1ccc2nsnc2c1	none (no result: ASK1 primary)
Cc1cc(Nc2nccc(-c3cc(C#N)cc(N4CCOCC4)c3)n2)ccc1N1CCOCC1	none
COc1cc(Nc2nc(NCc3cccnc3)nc3c2ncn3CCN2CCCC2=O)cc(OC)c1OC	none
N#Cc1cc(-c2ccnc(Nc3ccc(-n4cnc(N5CCOCC5)n4)cc3)n2)ccc1N1CCC(O)CC1	ULK1 primary 49.2
COc1cc(Nc2nc(Nc3ccccc3)ncc2C)cc(OC)c1OC	ULK1 primary 62
c1cc(-c2cncc(N3CCOCC3)c2)nc(Nc2ccc3c(c2)OCCO3)n1	none
CN(c1ncccc1CNc1cc(Nc2ccc3c(c2)CC(=O)N3)ncc1C(F)(F)F)S(C)(=O)=O	none
CC(=O)Nc1ccc(Nc2nc(NCc3ccc4c(c3)OCO4)nc3c2ncn3C(C)C)cc1	none
OC1CCN(c2ccc(Nc3nccc(-c4cncc(N5CCOCC5)c4)n3)cc2)CC1	ULK1 primary 68
CN1CCN(c2ccc(Nc3cc(Nc4ccccc4C(N)=O)ccn3)cc2)CC1	none
Cc1cnc(Nc2ccc(-n3ccnc3)cc2)nc1NC1CC1	ULK1 primary 52
N#Cc1cc(-c2ccnc(Nc3ccc(N4CCOCC4)cc3)n2)cc(N2CCNCC2)c1	ULK1 primary 78
c1nc2nc(Nc3ccc(N4CCOCC4)cc3)nc(NCCN3CCOCC3)c2[nH]1	none
COc1ccc2c(c1)CC(c1nc3c(OC)cc(-c4cn[nH]c4)cc3c(=O)[nH]1)CO2 (stereo unspecified)	none
CC(C)n1cnc2c(NC3CCN(Cc4ccccc4)CC3)nc(Nc3nc4ccccc4n3C)nc21	none
Cc1cncc2cccc(S(=O)(=O)N3CCCNC[C@@H]3C)c12	ULK1 primary 81!
c1ccc2[nH]c(CNc3nc(Nc4ccc(-n5ccnc5)cc4)nc4c3ncn4-c3ccsc3)nc2c1	none
CCN(CC)C(=O)C1CCCN(c2nc(NCc3cccnc3)c3cc(OC)c(OC)cc3n2)C1 (stereo unspecified)	none
O=C1CCCN1CCCNc1ncnc2nc(Nc3ccc(N4CCOCC4)cc3)[nH]c12	none
OCC1CCCN1c1nc(Nc2ccc(N3CCOCC3)cc2)c2ncn(C3CCCCC3)c2n1 (stereo unspecified)	ULK1 primary 53
NC(=O)c1ccc(Nc2ncc(Cl)c(-c3ccccc3)n2)cc1	none
COc1cnc(Nc2ccc(N3CCOCC3)cc2)nc1Nc1ccc(N2CCOCC2)cc1	none
Cc1ncn(-c2ccc(Nc3nccc(-c4ccc(N5CCC6(CC5)OCCO6)c(C#N)c4)n3)cc2)n1	none
O=C1Cc2ccc(Nc3ccnc(Nc4ccc(N5CCOCC5)cc4)c3)cc2N1	none
COc1cc(NC(=O)C(N)c2ccc(Cl)cc2)c(F)cc1-c1cn[nH]c1 (stereo unspecified)	ULK1 primary 65
CC(C)c1cc(C(C)C)c(CC(=O)NS(=O)(=O)Oc2c(C(C)C)cccc2C(C)C)c(C(C)C)c1	ULK1 primary 85 (no result: ASK1 primary)
O=C(O)c1cc(O)ccc1O	none (no result: ASK1 primary)
N[C@@H]1CC[C@@H](C(=O)Nc2ccc3[nH]ncc3c2)C1	ULK1 primary 65
CC(C)n1cnc2c(NCc3nc4ccccc4[nH]3)nc(Nc3ccc(C(F)(F)F)cc3)nc21	none
COc1cc(NC(=O)c2cccc(-n3cc(/C=C/C(=O)c4ccccc4)cn3)c2)ccc1CN(C)C	none
CCCNC(=O)c1ccc(COc2cccc3c2OC(C)(C)C3)cc1	none (no result: ASK1 primary)
COc1ccccc1OCc1nc2ccc(-c3ccnc(N)n3)cc2[nH]1	ULK1 primary 48
COc1cc2nc(Nc3ccc(C(F)(F)F)cc3)nc(NCCN3CCOCC3)c2cc1OC	none
COc1ccc2c(c1)CC(C(=O)Nc1ccc(-c3cn[nH]c3C)cc1OCCN(C)C)CO2 (stereo unspecified)	none
Cc1onc(-c2nc(Nc3ccc(-n4cnc(N5CCOCC5)n4)cc3)ncc2Cl)c1-c1cnn(C)c1	none
FC(F)(F)c1cccc(CNc2ccnc(Nc3ccc(N4CCOCC4)cc3)n2)c1	ASK1 primary 36!
O=C(Nc1ccc2c(c1)OCO2)c1cccc(Nc2ccc3ncccc3c2)n1	none
Cc1c(C(=O)N(C)c2ccccc2)sc2nc(-c3ccccc3)cn12	none (no result: ASK1 primary)
CCN(CC)C(=O)C1CCCN(c2ncc(C(=O)Nc3ccc(Oc4ccccc4)cc3)s2)C1 (stereo unspecified)	none
Fc1cnc(Nc2ccc(CN3CCCCC3)cc2)nc1-c1cc(N2CCOCC2)cc(C(F)(F)F)c1	none
COc1ccc2c(c1)CC(c1nc3ccc(-c4ccnc(N)c4)cc3s1)CO2 (stereo unspecified)	none
COc1cc(Nc2nc(Nc3ccncn3)ncc2C)cc(OC)c1OC	none
c1ccc(OCCNc2nc(Nc3ccc(N4CCOCC4)cc3)nc3nc[nH]c23)cc1	ULK1 primary 69.0
Cc1cnc(N2CCC(N3CCOCC3)CC2)nc1NCCO	none
c1ccc(-c2ccnc(Nc3ccc(-c4ncn[nH]4)cc3)n2)cc1	none
CCN(CC)C(=O)C1CCCN(c2ncc(C(=O)Nc3ccc(N4CCOCC4)cc3)s2)C1 (stereo unspecified)	ULK1 primary 49
O=C(NCCCN1CCCC1=O)c1ccnc(Nc2ccncc2)c1	none
CCNc1cc(C(=O)Nc2ccc(N3CCOCC3)cc2)ccn1	none
O=C(NCCc1ccc(O)cc1)c1ccnc(-c2ccc3[nH]ccc3c2)c1	none
CCNc1nc(Nc2cc(OC)c(OC)c(OC)c2)c2ncn(C(C)C)c2n1	none
O=C(c1cc(Nc2ccc3[nH]ncc3c2)ccn1)N1CCOCC1	none
O=C(C1CCC(Nc2nccc(-c3ccc4nc(C5CC5)[nH]c(=O)c4c3)n2)CC1)N1CCCC1 (stereo unspecified)	none
O=C(NCc1cccnc1)c1ccc2nc(Br)sc2c1	ULK1 primary 45
c1ccc2[nH]c(CNc3nc(Nc4ccncc4)nc4c3ncn4-c3ccsc3)nc2c1	ULK1 primary 49
O=C(Nc1ccc2[nH]ncc2c1)[C@H](O)c1ccccc1	ULK1 primary 49
CCCN1CCN(c2c(Cl)cccc2NC(=O)Nc2cccc(Br)c2)CC1	none
Cc1nn(C(=O)c2ccccc2Cl)c(C)c1S(=O)(=O)N1CCOCC1	none (no result: ASK1 primary)
CCNc1nc(Nc2ccccc2)c2ncn(C(C)C)c2n1	ULK1 primary 57
Fc1cc(-c2ccnc(Nc3ccc(N4CCOCC4)cc3)n2)cc(N2CCOCC2)c1	none
CN1CCN(C(=O)c2ccc(-c3nc(C(=O)NCc4ccccc4)cs3)cc2)CC1	none
O=C(/C=C/c1ccccc1)c1cccc(N2C(=O)C=CC2=O)c1	ULK1 primary 55 (no result: ASK1 primary)
COc1cccc(CN(CCCN(C)C)C(=O)c2cn(C)c3cc(-c4cn[nH]c4)ccc23)c1	none
NC(=O)c1ccccc1Nc1nc(Nc2ccc(F)cc2)ncc1Cl	ULK1 primary 85
Cc1cnc(-c2ccc(C(=O)NC3CC3)cc2)nc1Nc1ccc(Oc2ccccc2)cc1	none
COc1cc(Nc2nc(NCc3ccccc3)c3[nH]cnc3n2)cc(OC)c1OC	ULK1 primary 67
Oc1cc(O)c2c(c1)O[C@H](c1ccc(O)c(O)c1)[C@@H](O)C2	ULK1 primary 53 (no result: ASK1 primary)
CCN(CC)CCCC(C)Nc1c2ccc(Cl)cc2nc2ccc(OC)cc12 (stereo unspecified)	none (no result: ASK1 primary)
COc1cc(/C=N/Nc2nncn2/N=C/c2ccc(O)c(OC)c2)ccc1O	ULK1 primary 51.4 (no result: ASK1 primary)
c1ccc(Nc2nc(N3CCN(Cc4ccc5c(c4)OCO5)CC3)nc3nc[nH]c23)cc1	none
CC(C)n1cnc2c(NCc3ccccc3)nc(NCc3cccnc3)nc21	none
